Structures are written as SMILES. Screen size: about 310,000 compounds; about 18,000 (5.8%) were called active. Roughly 22% stayed inconclusive and do not appear here. This is one part of a sample in which actives are shown more often than they occur. Unmarked numbers belong to inactive results. Calls come from the whole dose curve; as a rule, active = well fitted inhibition curve with a large enough effect; inconclusive = small, poorly fitted or top-dose-only effect, or another doubt; inactive = no such curve, though single readings can be large or run the other way.

The values that follow come from PubChem BioAssay AID504832 (National Center for Advancing Translational Sciences (NCATS), 2011).
% is set by controls: 0 for no effect and ±100 for the full control effect; potency is the fitted concentration of half-maximal effect.

This experiment in a line: Primary qHTS for delayed death inhibitors of the malarial parasite plastid, 48 hour incubation. As to conditions: P. falciparum luciferase growth in erythrocytes; series mostly up to 28.7 µM; activity change, negative = inhibition: at the top concentration. The procedure, abridged: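 Erythrocytes infected with P. falciparum carrying an integrated firefly luciferase reporter (2% hematocrit, 0.1% parasitemia final) were exposed to compounds in RPMI 1640 with 0.5% Albumax at 37 C, 5% CO2. Growth inhibition was scored as reduced luminescence.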
For `O=C(NCC(c1ccco1)N1CCc2ccccc2C1)c1ccccc1Cl` (stereo not given), the “activity change, negative = inhibition” value was -23.2%. `CC(C)(C)c1ccc(CN2C(=O)CN=C(c3ccccc3)c3ccccc32)cc1`: the Potency is 2.08 µM (active). `Cn1cncc1COC(=O)c1ccc(Cl)cc1`: the “activity change, negative = inhibition” value was 0.158%. Take `COc1cc(OC)cc(C(=O)NCCSCc2ccc(Cl)cc2)c1`: the “activity change, negative = inhibition” value is 6.73%. Same read-out and setting: then `OCC[C@H]1C[C@@H](O)[C@H](O)[C@]2(OCCCc3ccccc32)O1`, with -27.5%; and `CN(C(=O)Cn1nnc(-c2ccc(F)cc2)n1)C1CCS(=O)(=O)C1` (stereo not given), with -28.7%. For `O=C(Nc1ccncc1)Nc1ccc(F)cc1`, the Potency is 6.57 µM (active). As to `C/C(=C\c1ccco1)C1Nc2cccc3cccc(c23)N1`, the “activity change, negative = inhibition” value is 3.63%. As for `O=C(Nc1cccc(Cl)c1)OCc1ccccn1`, the “activity change, negative = inhibition” value was 93%. The same measure, in the same setting: then `CC(C)c1csc(CN2CCC(CO)(Cc3ccccc3)CC2)n1`, with 24.2%.

On to `Cc1ccc(CSc2nsc(C)c2C#N)cc1`, for which the “activity change, negative = inhibition” value is 18%. Same read-out and setting: then `Cc1cccc(N(C(=O)Cn2nnc(-c3ccc(C)o3)n2)C(C(=O)NC2CCCC2)c2ccncc2)c1` (stereo not given), with 0%.

In the case of `O=C(NCc1cccs1)C1CCN(S(=O)(=O)c2ccc(Cl)cc2)CC1`, the Potency is 1.85 µM (active).

For `CCOc1ccc(-n2c(SCC(N)=O)nnc2-c2ccco2)cc1`, the “activity change, negative = inhibition” value is 12.9%. In the case of `Cc1ccc(NC(=O)c2nc[nH]c2C(=O)N[C@@H](CCCCNC(=O)OC(C)(C)C)C(=O)OC(C)(C)C)cc1`, the Potency is 13.1 µM (active). Regarding `COc1ccc(-n2c(=S)[nH]c3sc4c(c3c2=O)CCc2ccccc2-4)cc1`, the “activity change, negative = inhibition” value is -0.883%. Regarding `O=C(Nc1cccc(NC(=O)c2ccc(Br)cc2)c1)c1ccccc1`, the “activity change, negative = inhibition” value is 38.2%. Consider `Cc1ccc(C2Nc3cccc4cccc(c34)N2)cc1`, for which the “activity change, negative = inhibition” value was 0%. Still for that read-out and setting: next, `COc1ccc(C(C(=O)NC(C)(C)C)N(C(=O)Cn2nnc3ccccc32)c2ccc(C(C)=O)cc2)cc1O` (stereo not given): -29.7%. On the same count and under the same terms, next, `CCC(=O)N1CCCc2ccccc21`: 0.0597%. Turning to `Cc1ccc(-c2nn(-c3ccccc3)cc2C(=O)NC2CCC(O)CC2)cc1` (stereo not given), the “activity change, negative = inhibition” value is 16.7%.

For `COC(=O)C1=C(c2c(C)noc2C)C[C@@H]2CC[C@H]1N2C(=O)NCc1ccc2c(c1)OCO2`, the “activity change, negative = inhibition” value was -0.217%.

Turning to `Cc1cccc2sc(N(CCCN(C)C)C(=O)CCS(=O)(=O)c3ccccc3)nc12`, the “activity change, negative = inhibition” value is 22.4%. In the case of `O=S(=O)(c1ccc(Cl)s1)N1CCC2(CC1)OCCO2`, the “activity change, negative = inhibition” value was 5.07%.

Take `CCN(CC(=O)NCc1ccco1)S(=O)(=O)c1ccc(F)cc1`: the “activity change, negative = inhibition” value is 10.8%.

In the case of `C#CCOCCOCCOCCNc1nc(N2CCN(C(=O)CCCCCCCCCCNC(=O)[C@H](CCCCN)n3cc(C)nn3)CC2)nc(N2CCN(C(=O)CCCCCCCCCCNC(=O)[C@H](CO)n3cc(CCCSC)nn3)CC2)n1`, the Potency was 0.586 µM (active).

With `CCCCCn1c(=O)c(C(=O)NCc2ccccc2)c(O)c2ccccc21`, the Potency is 9.28 µM (active). For the molecule `COC(=O)C1=C(c2ccc(F)cc2OCc2ccccc2)C[C@@H]2CC[C@H]1N2C(=O)NCc1ccc(Cl)cc1`, the Potency was 11.7 µM (active). For `OCC1(Cc2ccccc2)CCN(Cc2cc3ccccc3o2)CC1`, the “activity change, negative = inhibition” value is -33%. Still for that read-out and setting: next, `O=C1c2ccccc2S(=O)(=O)N1Cc1c(F)cccc1Cl`: -0.656%.
